In PubChem BioAssay AID651998 (The Scripps Research Institute Molecular Screening Center, 2013) one finds Ki data, which are given here for one compound.

This assay has as its system LYPLA1. Kind of assay: LYPLA1 enzyme kinetics with inhibitors – biochemical, substrate-based fluorescence, Ki, Km, late-stage follow-up (AID 651998). The settings on record: recombinant LYPLA1, resorufin acetate hydrolysis fluorescence, Ki from Cheng-Prusoff.

The structures appear in SMILES notation.

Broadly, the Ki is the equilibrium dissociation constant of an inhibitor or competing ligand from its target. For the compound `O=C(CN1CCN(C(=O)c2ccco2)CC1)Nc1cc(C(F)(F)F)ccc1Cl`, the Ki came to 300 nM.
